Test results taken from PubChem BioAssay (NCATS).
Results filed as inconclusive are left out. Activity calls are given as the source filed them. Unless noted, the call rests on the fitted dose curve; in most records, active means well fitted curve in the direction sought with a large enough effect; inconclusive means small, poorly fitted or top-dose-only effect, or another doubt; inactive means no such curve, though single readings can be large; an effect the other way counts as inactive or inconclusive.

How the values were obtained:
[1] = molecular target: Thyroid hormone receptor beta (Homo sapiens) (UniProt P10828); experiment: qHTS assay for small molecule agonists of thyroid hormone receptor beta signaling (AID 588545; calls by dose curve)
Chain of Thyroid hormone receptor beta (Homo sapiens) (P10828 whole entry, looked up): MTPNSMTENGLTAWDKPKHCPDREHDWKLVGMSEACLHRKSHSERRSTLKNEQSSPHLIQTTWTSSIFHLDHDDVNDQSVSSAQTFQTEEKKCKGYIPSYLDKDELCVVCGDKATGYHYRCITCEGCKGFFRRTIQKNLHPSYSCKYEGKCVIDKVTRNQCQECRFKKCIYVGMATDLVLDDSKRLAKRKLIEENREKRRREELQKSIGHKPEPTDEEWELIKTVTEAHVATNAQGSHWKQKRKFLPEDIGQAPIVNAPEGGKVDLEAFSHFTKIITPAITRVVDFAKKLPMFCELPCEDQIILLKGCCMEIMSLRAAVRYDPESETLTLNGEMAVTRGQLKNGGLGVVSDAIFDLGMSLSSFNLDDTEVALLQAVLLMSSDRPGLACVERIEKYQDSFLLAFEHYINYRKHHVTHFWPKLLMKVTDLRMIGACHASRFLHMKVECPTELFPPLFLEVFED
Method in brief: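 Cells (2500/well) were seeded, incubated 4 hrs at 37 C, dosed with a compound series, incubated 18 hrs, loaded with CCF4 dye for 2 hrs at RT, then read for fluorescence. Data were scaled between DMSO (0%) and 10 nM T3 (100%).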

[2] = qHTS assay for small molecule activators of the p53 signaling pathway (AID 651743; active means well fitted activation curve with a large enough effect in the signal ratio, not every such curve was filed as active; the % refers to the signal ratio; further: series mostly up to about 92 µM; % of control where 0% means no effect); settings: HCT-116 p53RE-bla, beta-lactamase FRET ratio, 16 h; activation: stronger effect = higher value
Method in brief: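 A beta-lactamase reporter under p53 response element control, stably carried by HCT-116 cells, reported pathway activation. Test compounds were applied for 16 hours at 37 C, and fluorescence was measured 2 hours after adding the B/G FRET substrate.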

[3] = qHTS assay for small molecule activators of the nuclear factor-kappa B (NF-kB) signaling pathway (AID 651749; active means well fitted activation curve with a large enough effect in the signal ratio; the % refers to the signal ratio; further: series mostly up to about 77 µM; % of control where 0% means no effect); settings: NF-kB-bla ME-180 cells, beta-lactamase FRET ratio, 16 h; activation: stronger effect = higher value
Method in brief: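 FRET-based beta-lactamase detection in ME-180 cells reports NF-kB response-element-driven transcription following overnight (16 hr) compound treatment.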

[4] = qHTS assay for environmental chemicals that activate the Aryl hydrocarbon Receptor (AhR) signaling pathway (AID 651777); settings: 1A2-DRE human hepatoma cells, luciferase, 24 h; activation: stronger effect = higher value; further: % of control where 0% means no effect; nearly all actives have a fitted effect of over 15% in size
Method in brief: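 Following a 24 hr incubation with test chemicals at 37 C and 5% CO2, 1A2-DRE human hepatoma cells received One-Glo reagent; after 30 min at room temperature, luciferase output reflected CYP1A2 induction via AhR.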

[5] = molecular target: Peroxisome proliferator-activated receptor alpha (Homo sapiens) (UniProt Q07869); experiment: qHTS assay for small molecule agonists of the peroxisome proliferator-activated receptor alpha (PPARalpha) signaling pathway (AID 651778); settings: PathHunter PPARalpha complementation, chemiluminescence, 6 h; max response: stronger effect = higher value; further: potency means the concentration at half of the fitted maximal effect; on max response: % of control where 0% means no effect
Chain of Peroxisome proliferator-activated receptor alpha (Homo sapiens) (Q07869 whole entry, looked up): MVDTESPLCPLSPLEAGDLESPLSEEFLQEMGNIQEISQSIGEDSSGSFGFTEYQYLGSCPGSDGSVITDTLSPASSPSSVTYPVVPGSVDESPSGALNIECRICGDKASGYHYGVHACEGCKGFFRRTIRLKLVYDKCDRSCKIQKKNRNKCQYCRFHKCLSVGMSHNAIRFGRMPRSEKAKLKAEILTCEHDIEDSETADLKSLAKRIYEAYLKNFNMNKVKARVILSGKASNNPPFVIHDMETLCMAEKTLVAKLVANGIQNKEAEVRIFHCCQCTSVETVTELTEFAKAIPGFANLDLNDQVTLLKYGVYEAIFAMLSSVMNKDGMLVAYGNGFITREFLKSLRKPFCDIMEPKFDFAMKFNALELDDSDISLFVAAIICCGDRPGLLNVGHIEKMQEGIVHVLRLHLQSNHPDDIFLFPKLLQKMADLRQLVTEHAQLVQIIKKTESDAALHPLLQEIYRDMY
Method in brief: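 Chemiluminescence from complemented enzyme reported PPARalpha activation in cells after 6 hr of compound treatment at 37 C. The detection reagent was incubated for 60 min at room temperature, and compounds were scored as agonists.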

[6] = qHTS assay for small molecule agonists of the antioxidant response element (ARE) signaling pathway measured by Nrf2-dependant transcriptional activity (AID 720636; active means well fitted curve in the direction sought with a large enough effect in the repeat runs; an effect the other way counts as inactive or inconclusive;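 further: HepG2 cells with an ARE-driven luciferase reporter; % of control where 0% means no effect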)
Method in brief: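 ONE-Glo luminescence, read 30 min after reagent addition at room temperature, reflected ARE reporter activity in HepG2 cells that had been incubated with compound for 16 hr at 37 C in 1% dialyzed FBS.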

[7] = qHTS assay for small molecule agonists of the antioxidant response element (ARE) signaling pathway measured by Nrf2-dependant transcriptional activity - cell viability counter screen (AID 720653; active means well fitted curve in the direction sought with a large enough effect in the repeat runs; an effect the other way counts as inactive or inconclusive; further: on the % scale 0 is the no-effect control and ±100 the full control effect); settings: ARE-bla HepG2 viability, CellTiter-Glo ATP luminescence, 16 h; max response: stronger effect = lower value
Method in brief: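 Cytotoxicity counter screen: intracellular ATP quantified by CellTiter-Glo luminescence in the same ARE-bla HepG2 plates, after 16 h compound exposure and a 2 h beta-lactamase substrate step.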

[8] = qHTS assay for cell viability of HEK293 cells (AID 743288); settings: ATP luminescence (CellTiter-Glo), 18 h; max response: stronger effect = lower value; further: on the % scale 0 is the no-effect control and ±100 the full control effect; nearly all actives have a fitted effect of over 50% in size
Method in brief: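 ATP luminescence (CellTiter-Glo) reports metabolically competent cell number after parental HEK293 cells, 2,000/well, were treated with DMSO-dissolved compounds for 18 h at 37 C; reagent incubation 30 min, room temperature.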

[9] = qHTS assay for cell viability of the p53RE-bla HCT-116 cell line (AID 743292); further: on the % scale 0 is the no-effect control and ±100 the full control effect; nearly all actives have a fitted effect of over 55% in size
Method in brief: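 After plating at 4,000 cells per well and a 5 h rest at 37 C, HCT-116 cells carrying p53RE-bla received test chemicals in DMSO. Sixteen hours later at 37 C, CellTiter-Glo was added and luminescence recorded following 30 min at room temperature.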

[10] = molecular target: Nuclear receptor subfamily 1 group I member 2 (Rattus norvegicus) (UniProt Q9R1A7); experiment: qHTS assay for small molecule activators of the rat pregnane X receptor (rPXR) signaling pathway (AID 651751; call rule not given here; further: 0% is about no effect); settings: rPXR reporter cells, luciferase (One-Glo), 24 h
Chain of Nuclear receptor subfamily 1 group I member 2 (Rattus norvegicus) (Q9R1A7 whole entry, looked up): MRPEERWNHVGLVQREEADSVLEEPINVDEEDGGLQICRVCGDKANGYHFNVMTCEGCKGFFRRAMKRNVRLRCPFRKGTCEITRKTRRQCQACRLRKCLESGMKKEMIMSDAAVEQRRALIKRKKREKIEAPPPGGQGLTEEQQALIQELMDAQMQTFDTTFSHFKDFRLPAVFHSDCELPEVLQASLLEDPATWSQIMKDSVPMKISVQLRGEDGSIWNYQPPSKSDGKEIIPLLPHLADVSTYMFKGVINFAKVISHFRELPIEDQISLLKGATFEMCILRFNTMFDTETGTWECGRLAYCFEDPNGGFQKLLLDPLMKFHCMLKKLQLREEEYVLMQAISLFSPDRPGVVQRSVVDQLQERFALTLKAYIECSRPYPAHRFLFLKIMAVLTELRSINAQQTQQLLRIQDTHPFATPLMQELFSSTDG

[11] = qHTS assay for small molecule activators of the human pregnane X receptor (PXR) signaling pathway (AID 720659; call rule not given here; further: 0% is about no effect)
[12] = qHTS assay for small molecule antagonists of peroxisome proliferator-activated receptor delta signaling (AID 588535; active means well fitted inhibition curve with a large enough effect in the signal ratio, with a control signal flat, not every such curve was filed as active; the % refers to the signal ratio;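 on max response: cells co-treated with a PPAR-delta agonist as stimulator during compound exposure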); settings: HEK293T PPARd-UAS-bla, beta-lactamase FRET ratio, 18 h; 460 nm channel
Method in brief: (§1)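 Antagonist-mode qHTS using GeneBLAzer PPAR-delta-UAS-bla HEK293T cells; compound exposure 18 hrs at 37 C over a titration. Ratiometric CCF4 fluorescence at 460/530 nm; concentration-response points fitted to the Hill equation.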

[13] = molecular target: Peroxisome proliferator-activated receptor delta (Homo sapiens) (UniProt Q03181); experiment: as above
Chain of Peroxisome proliferator-activated receptor delta (Homo sapiens) (Q03181 whole entry, looked up): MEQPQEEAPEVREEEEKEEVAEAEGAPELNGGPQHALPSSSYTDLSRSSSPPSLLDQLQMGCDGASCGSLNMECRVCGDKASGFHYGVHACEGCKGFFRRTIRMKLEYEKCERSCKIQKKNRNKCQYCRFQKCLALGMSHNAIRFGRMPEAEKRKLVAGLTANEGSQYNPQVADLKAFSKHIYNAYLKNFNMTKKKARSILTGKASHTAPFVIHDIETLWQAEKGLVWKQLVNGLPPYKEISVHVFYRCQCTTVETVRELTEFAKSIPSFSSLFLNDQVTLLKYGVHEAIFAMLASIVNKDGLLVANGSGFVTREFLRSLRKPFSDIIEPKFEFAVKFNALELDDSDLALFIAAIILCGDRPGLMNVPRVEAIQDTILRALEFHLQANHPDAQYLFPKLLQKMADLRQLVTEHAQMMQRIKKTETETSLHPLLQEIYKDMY
Method in brief: as §1

[14] = qHTS assay for small molecule agonists of retinoid X receptor alpha signaling (AID 588544; calls by dose curve;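 on activation: 0% = DMSO basal wells and 100% = reference agonist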); settings: HEK293T RXRa-UAS-bla, beta-lactamase reporter, 18 h; 530 nm emission
[15] = molecular target: Retinoic acid receptor RXR-alpha (Homo sapiens) (UniProt P19793); experiment: as above
Chain of Retinoic acid receptor RXR-alpha (Homo sapiens) (P19793 whole entry, looked up): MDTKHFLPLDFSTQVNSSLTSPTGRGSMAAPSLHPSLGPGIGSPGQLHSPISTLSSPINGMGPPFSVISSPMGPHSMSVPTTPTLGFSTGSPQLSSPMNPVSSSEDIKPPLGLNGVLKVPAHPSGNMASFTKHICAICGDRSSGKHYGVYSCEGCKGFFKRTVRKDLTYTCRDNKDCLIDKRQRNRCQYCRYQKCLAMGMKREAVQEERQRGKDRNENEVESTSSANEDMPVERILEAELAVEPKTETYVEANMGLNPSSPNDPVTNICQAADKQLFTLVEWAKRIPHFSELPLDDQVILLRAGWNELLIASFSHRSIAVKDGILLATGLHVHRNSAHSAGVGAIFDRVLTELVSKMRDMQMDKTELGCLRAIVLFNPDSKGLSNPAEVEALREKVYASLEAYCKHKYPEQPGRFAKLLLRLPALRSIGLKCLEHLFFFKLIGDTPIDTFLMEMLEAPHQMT

[16] = qHTS assay for small molecule antagonists of retinoid X receptor alpha signaling (AID 588546; active means well fitted inhibition curve with a large enough effect in the signal ratio, with a control signal flat, not every such curve was filed as active; the % refers to the signal ratio;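 further: cells stimulated with 9-cis-retinoic acid as agonist; on the % scale 0 is the no-effect control and ±100 the full control effect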); settings: HEK293T RXRa-UAS-bla, beta-lactamase ratio, antagonist mode; measured here: W530 green channel, cytotoxicity proxy
Method in brief: (§2)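 Beta-lactamase reporter inhibition, read as CCF4 fluorescence ratio (ex 405, em 460/530 nm) after 2 h at RT. HEK293T UAS-bla cells, 2500/well, were stimulated with 9-cis-RA at 500 or 100 nM final alongside test compound for 18 h at 37 C.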

[17] = molecular target: Retinoic acid receptor RXR-alpha (Homo sapiens) (UniProt P19793); experiment: as above; settings: HEK293T RXRa-UAS-bla, beta-lactamase ratio, antagonist mode
Method in brief: as §2

[18] = molecular target: Vitamin D3 receptor (Homo sapiens) (UniProt P11473); experiment: qHTS assay for small molecule antagonists of vitamin D receptor signaling (AID 588541; calls by dose curve;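 further: receptor activated by calcitriol during compound treatment; series mostly up to about 77 µM; on the % scale 0 is the no-effect control and ±100 the full control effect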)
Chain of Vitamin D3 receptor (Homo sapiens) (P11473 whole entry, looked up): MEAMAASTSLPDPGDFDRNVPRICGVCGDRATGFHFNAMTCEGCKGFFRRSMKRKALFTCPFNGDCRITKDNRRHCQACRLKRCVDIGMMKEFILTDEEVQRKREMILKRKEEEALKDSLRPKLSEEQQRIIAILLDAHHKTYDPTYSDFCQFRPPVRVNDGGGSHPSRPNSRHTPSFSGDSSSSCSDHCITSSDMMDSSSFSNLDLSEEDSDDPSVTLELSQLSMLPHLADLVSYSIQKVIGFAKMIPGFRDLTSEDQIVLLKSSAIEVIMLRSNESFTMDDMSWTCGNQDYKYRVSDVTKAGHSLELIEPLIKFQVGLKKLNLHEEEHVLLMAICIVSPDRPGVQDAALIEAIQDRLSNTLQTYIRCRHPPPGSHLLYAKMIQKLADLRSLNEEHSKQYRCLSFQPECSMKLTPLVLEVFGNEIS
Method in brief: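 Antagonist-mode beta-lactamase reporter assay: HEK293T VDR-UAS-bla cells were exposed to titrated compound alongside 1-alpha,25-dihydroxyvitamin D3 at 3 nM final for 16 h. Values were normalized to the 50 nM agonist control and DMSO basal, with IC50 and efficacy from Hill equation fits.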

[19] = molecular target: Vitamin D3 receptor (Homo sapiens) (UniProt P11473); experiment: qHTS assay for small molecule agonists of vitamin D receptor signaling (AID 588543; calls by dose curve;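 further: 0% = DMSO basal and 100% = reference agonist control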)
Method in brief: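 β-lactamase reporter, VDR-UAS-bla HEK293T, agonist mode. Cells plated 5 h at 37 °C, compound titration 16 h at 37 °C, CCF4 dye 2 h RT, ratio 460/530 nm. Hill fit → EC50, efficacy vs 50 nM 1α,25-(OH)2D3.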

[20] = molecular target: Thyroid hormone receptor beta (Homo sapiens) (UniProt P10828); experiment: qHTS assay for small molecule antagonists of thyroid hormone receptor beta signaling (AID 588547; active means well fitted inhibition curve with a large enough effect in the signal ratio, with a control signal flat, not every such curve was filed as active; the % refers to the signal ratio;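 further: cells stimulated with 0.4 nM T3 agonist during compound exposure; series mostly up to about 77 µM; on the % scale 0 is the no-effect control and ±100 the full control effect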); settings: TR-UAS-bla HEK293, beta-lactamase ratio, antagonist mode, 18 h
Method in brief: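 Inhibition of T3-driven (0.4nM final) beta-lactamase reporter activity was measured over 0.59 nM to 92 uM compound after 18 h at 37 C. The cells were GripTite HEK293 TR-UAS-bla in charcoal/dextran-stripped serum, with CCF4 ratio read-out and IC50 from Hill fits.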

CC(=O)CC(=O)Nc1ccc(C)cc1C
Potency [1]: inactive
activation [2]: -5.45% (inactive)
activation [3]: 0.179% (inactive)
activation [4]: 0.555% (inactive)
max response [5]: -1.32% (inactive)
Potency [6]: inactive
max response [7]: -2.61% (inactive)
max response [8]: -7.21% (inactive)
Potency [9]: inactive
max response [10]: -1.86% (inactive)
outcome [11]: inactive

CCCCC(CC)COC(=O)c1ccc(C(=O)OCC(CC)CCCC)cc1 (stereo not drawn)
max response [12]: -1.09%
Potency [13]: inactive
max response [14]: -8.11%
Potency [15]: inactive
Potency [1]: inactive
max response [16]: -7.23%
max response [17]: 5.51% (inactive)
activation [2]: 0.101% (inactive)
activation [4]: -2.7% (inactive)
max response [5]: -1.72% (inactive)
Potency [6]: inactive
max response [7]: -17% (inactive)
max response [8]: -13.5% (inactive)
Potency [9]: inactive
max response [10]: -0.0794% (inactive)
outcome [11]: inactive

O=C1NC(=O)C(Cc2ccc(OCCN3COc4ccccc4C3=O)cc2)S1 (stereo not drawn)
Potency [1]: inactive
max response [16]: 33.2%
max response [17]: -11.1% (inactive)
activation [2]: 0.726% (inactive)
activation [3]: 0.424% (inactive)
activation [4]: 13.4% (inactive)
Potency [5]: 17.8 µM (active)
max response [7]: -6.38% (inactive)
max response [8]: -10.2% (inactive)
Potency [9]: inactive
max response [10]: 1.08% (inactive)

C[Si]1(C)O[Si](C)(C)O[Si](C)(C)O[Si](C)(C)O1
max response [12]: 8.31%
Potency [13]: inactive
Potency [18]: inactive
outcome [19]: inactive
Potency [1]: inactive
max response [16]: 1.41%
max response [17]: 6.05% (inactive)
activity change % (negative = inhibition) [20]: 11% (inactive)
activation [2]: -2.06% (inactive)
activation [3]: 0.122% (inactive)
activation [4]: -0.142% (inactive)
max response [5]: -0.153% (inactive)
Potency [6]: inactive
max response [8]: 0.965% (inactive)
Potency [9]: inactive
max response [10]: 3.43% (inactive)
outcome [11]: inactive

Cc1nn(C)c(Oc2ccccc2)c1/C=N/OCc1ccc(C(=O)OC(C)(C)C)cc1
max response [14]: -10.3%
Potency [15]: inactive
Potency [1]: inactive
activity change % (negative = inhibition) [20]: -18.8% (inactive)
max response [5]: 2.08% (inactive)
Potency [6]: inactive
Potency [9]: inactive
outcome [11]: inactive

CCCCN(CCCC)CCCCCCN(CCCC)CCCC
max response [12]: 6.65%
Potency [13]: inactive
Potency [18]: inactive
outcome [19]: inactive
max response [14]: -14.8%
Potency [15]: inactive
Potency [1]: inactive
activity change % (negative = inhibition) [20]: 10% (inactive)
activation [2]: -4.69% (inactive)
activation [4]: 1.73% (inactive)
max response [5]: -0.567% (inactive)
Potency [6]: inactive
max response [7]: -9.43% (inactive)
max response [8]: -21.9% (inactive)
Potency [9]: inactive
max response [10]: 4.27% (inactive)
outcome [11]: inactive

CC1(C)C(=O)N(Br)C(=O)N1Br
max response [12]: -25.7%
Potency [13]: inactive
Potency [18]: inactive
outcome [19]: inactive
max response [14]: -13.9%
Potency [15]: inactive
Potency [1]: inactive
max response [16]: -0.87%
max response [17]: -10.9% (inactive)
activity change % (negative = inhibition) [20]: 6.14% (inactive)
activation [2]: -3.66% (inactive)
activation [4]: 1.3% (inactive)
max response [5]: -2.02% (inactive)
Potency [6]: inactive
max response [8]: -3.78% (inactive)
Potency [9]: inactive
max response [10]: -0.134% (inactive)
outcome [11]: inactive
